Screen size: about 16,000 compounds; about 5,700 (36%) were called active. Roughly 24% stayed inconclusive and do not appear here. Calls come from the whole dose curve; as a rule, active = well fitted curve in the direction sought with a large enough effect; inconclusive = small, poorly fitted or top-dose-only effect, or effect the other way; inactive = no such curve, though single readings can be large or run the other way. Some of the results follow.
% is set by controls: 0 for no effect and ±100 for the full control effect.

Sequence of Cytochrome P450 1A2 (Homo sapiens) (P05177 whole entry, looked up): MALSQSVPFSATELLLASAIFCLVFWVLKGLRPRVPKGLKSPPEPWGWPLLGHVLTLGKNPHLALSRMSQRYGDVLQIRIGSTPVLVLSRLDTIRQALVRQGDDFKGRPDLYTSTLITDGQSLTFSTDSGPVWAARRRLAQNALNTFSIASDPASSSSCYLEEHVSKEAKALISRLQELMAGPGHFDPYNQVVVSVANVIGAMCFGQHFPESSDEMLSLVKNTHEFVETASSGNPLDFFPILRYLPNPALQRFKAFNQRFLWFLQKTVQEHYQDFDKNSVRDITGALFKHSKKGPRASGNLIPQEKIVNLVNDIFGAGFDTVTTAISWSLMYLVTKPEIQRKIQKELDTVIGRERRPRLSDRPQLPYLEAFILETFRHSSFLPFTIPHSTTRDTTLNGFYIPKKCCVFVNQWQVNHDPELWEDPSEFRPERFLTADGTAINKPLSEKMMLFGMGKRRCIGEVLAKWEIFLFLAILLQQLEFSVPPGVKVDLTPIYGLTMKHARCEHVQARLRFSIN

This assay addresses Cytochrome P450 1A2 (Homo sapiens) (UniProt P05177). The assay is described as follows: Cytochrome panel assay with activity outcomes. Conditions: recombinant CYP, pro-luciferin dealkylation, luminescence, p450-cyp1a2; series mostly up to 57.1 µM; activity, negative = inhibition: at the top concentration.
For the compound `O=S(=O)(c1ccccc1)N1CCC2(CC1)CN(Cc1ccccc1)C2`, the “activity, negative = inhibition” value is -8.56% (inactive). On the same count and under the same terms, the figure for `CC(C)(C)NCC[C@@H](O)c1cc(C(F)(F)F)nc2c(C(F)(F)F)cccc12` is -9.91% [at 2.29 µM] (inactive). Consider `O=C(O)c1c2ccccc2cc2ccccc12`, for which the AC50 was 0.2 µM (active).

With `CN(C)c1ccc(/C=C2/C(=O)N(c3ccc([N+](=O)[O-])cc3)N=C2N2CCOCC2)cc1`, the “activity, negative = inhibition” value was -19% (inactive). Still for that read-out and setting: the figure for `C/C(CCC(=O)OC[C@@H]1O[C@H](C#Cc2ccccc2)C=C[C@@H]1Oc1ccc(C)cc1)=N/O[C@@H](C)CN1CCCCc2nc(C)c(C)cc21` is -3.03% [at 11.4 µM] (inactive); for `Cc1ccccc1OCC(O)Cn1c(NCc2ccccc2)nc2c1c(=O)[nH]c(=O)n2C` (stereo not given) it is -29.3% (inactive).

As to `O=C1O/C(=C\Br)CC[C@@H]1c1cccc2ccccc12`, the “activity, negative = inhibition” value is 1.77% (inactive). In the case of `Nc1nc(-c2cccnc2)cc(-c2cc(-c3cccnc3)nc(N)n2)n1`, the activity, negative = inhibition is -15.9% [at 2.29 µM] (inactive).

Regarding `CCN(CC)S(=O)(=O)c1ccc2c3c(cccc13)C(=O)S2`, the AC50 was 1.26 µM (active). In the case of `COc1ccc(CCN(C(=O)C(F)(F)F)C(C(=O)NC2CCCC2)c2cccs2)cc1` (stereo not given), the AC50 was 12.6 µM (active).

With `O=C(CSc1nnc(-c2ccccn2)n1Cc1ccco1)Nc1ccc2c(c1)OCO2`, the “activity, negative = inhibition” value is -17.1% (inactive). For the compound `NCCCCCCNS(=O)(=O)c1cccc2c(Cl)cccc12`, the AC50 is 7.94 µM (active). For the compound `CCOC(=O)C1CCN(Cc2cnc(Oc3ccc(OC)cc3)s2)CC1`, the “activity, negative = inhibition” value is -7.6% (inactive). With `CO[C@H]1COC(=O)CCC[C@H](C)[C@@H](OC)COC(=O)C/C=C\[C@@H]1C`, the activity, negative = inhibition is -4.49% [at 11.4 µM] (inactive). Take `O=C(CCNc1cccc(Cl)c1)c1cccs1`: the AC50 was 10 µM (active). Consider `Cc1ccc(S(=O)(=O)/N=C(/Nc2c(C)n(C)n(-c3ccccc3)c2=O)c2ccc(Cl)cc2)cc1`, for which the “activity, negative = inhibition” value is -18.4% (inactive). With `Cc1nc(-c2cccnc2)sc1C(=O)Nc1ccc(Cl)cc1`, the AC50 is 2.51 µM (active). As for `O=C1OCCC1Sc1nnc(-c2ccc(O)cc2)o1` (stereo not given), the AC50 was 2.24 µM (active). On to `CCCC[C@@H]1C[C@H]1C(NC(=O)c1ccccc1)c1ccccc1` (stereo not given in full), for which the AC50 was 2.51 µM (active). On to `CCCC1(C)Nc2ccccc2-c2nc3ccccc3n21` (stereo not given), for which the AC50 is 8.91 µM (active).

Regarding `N#Cc1cccc(NC(=O)N2CC[C@@]3(CCCN(C(=O)c4ccco4)C3)C2)c1`, the “activity, negative = inhibition” value is -9.82% (inactive). Take `COc1ccc(COC(=O)N/N=C2/C[C@@H](O)[C@@H](O)[C@@H]3[C@@H]4C(=O)N([C@@H](C)c5ccccc5)C(=O)[C@H]4CC[C@@H]23)cc1`: the activity, negative = inhibition is -1.59% [at 11.4 µM] (inactive). On the same count and under the same terms, next, `Cn1c(=O)c2c(nc(Cc3ccccc3)n2CC(=O)O)n(C)c1=O`: -13.2% [at 2.29 µM] (inactive). In the case of `CC(=O)c1cccc(NC=C2C(=O)OC3(CCCCC3)OC2=O)c1`, the AC50 is 3.55 µM (active). Same read-out and setting: next, `COc1cccc(C2=NOC(C(=O)Nc3ccc(OC)c(OC)c3)C2)c1` (stereo not given): 10 µM (active).

On to `N#Cc1cccc(-c2cncnc2NCc2cccs2)c1`, for which the AC50 is 1.58 µM (active).

For `Cc1ccccc1OCC(=O)OC1CCN(C)CC1`, the “activity, negative = inhibition” value was 5.7% (inactive). `O=C(Cn1c(C(F)(F)F)nc2ccccc21)c1ccc(F)cc1`: the “activity, negative = inhibition” value was -27.8% (inactive). For `Cc1cccc(C(=O)NCN2CCN(c3ccccc3C#N)CC2)c1`, the AC50 was 20 µM (active). In the case of `CCOC(=O)/C(=C/Nc1ccccc1)[N+](=O)[O-]`, the AC50 was 2.82 µM (active). `COc1ccccc1CNC(=O)Cn1nnc(-c2ccncc2)n1`: the AC50 was 12.6 µM (active). On the same count and under the same terms, the figure for `COc1ccc(/C=C2\N=C(SC)N(C)C2=O)cc1` is 1.78 µM (active); for `c1cn(-c2ncnc3ccc(-c4ccoc4)cc23)cn1` it is 1.26 µM (active). On to `COCCCNCCCCOc1c(Cl)cc(C)cc1Br`, for which the AC50 was 0.562 µM (active). For `CC(Oc1ccccc1)c1ccnn1S(=O)(=O)c1ccccc1` (stereo not given), the AC50 is 25.1 µM (active). Still for that read-out and setting: next, `Cn1c(=O)c2[nH]c(-c3ccccc3)nc2n(C)c1=O`: 2 µM (active); `CCOc1ccc(-c2nnc3n2N=C(c2ccc(OC)cc2)CS3)cc1`: 3.55 µM (active). Still for that read-out and setting: the figure for `COc1ccc2[nH]cc(CCNc3ccnc(-c4c(C)noc4C)n3)c2c1` is 2 µM (active).

For the compound `C/C(=N\OC(=O)NC1CCCCC1)c1sc(-c2ccccc2)nc1C`, the AC50 was 7.08 µM (active). The same measure, in the same setting: the figure for `Cc1nc2ccccn2c1C(=O)CSc1ccccc1Cl` is 8.91 µM (active); for `COc1cccc(Nc2ncc3nc(C)c(=O)n(CCC#N)c3n2)c1` it is 1.26 µM (active). On to `O=C1CCCC=C1[C@H](O)c1ccc([N+](=O)[O-])cc1`, for which the activity, negative = inhibition is -7.01% [at 11.4 µM] (inactive). Same read-out and setting: next, `CCC(=O)Nc1ccc(C(=O)OCC(=O)c2ccc(C)c([N+](=O)[O-])c2)cc1`: -3.08% (inactive).

For `Clc1ccc(C=Nc2ccc3c(c2)Cc2ccccc2-3)c(Cl)c1`, the AC50 was 0.794 µM (active). On the same count and under the same terms, next, `CCCC(=O)Nc1nc(C(=O)OCC)cs1`: 15.8 µM (active). On to `CNc1ccnc(-c2c(C)noc2C)n1`, for which the AC50 is 1.26 µM (active). On to `CCCC[C@@H]1C[C@H]1C(NC(=O)c1cccs1)c1ccc(C(F)(F)F)cc1` (stereo not given in full), for which the AC50 was 2 µM (active). Take `C=C(CC1([C@@H](NP(=O)(c2ccccc2)c2ccccc2)[C@H]2C[C@@H]2CCCC)CC1)c1ccccc1`: the “activity, negative = inhibition” value was -15.8% (inactive). Regarding `CCCC(=O)Nc1ccc2nc(SCC(=O)Nc3ccc(N4CCOCC4)c(Cl)c3)sc2c1`, the “activity, negative = inhibition” value is -10.2% (inactive). On the same count and under the same terms, the figure for `CC12CCC(C(=O)O)(C/C1=N\O)C2(C)C` (stereo not given) is -24.9% (inactive). Consider `COC(=O)N1CCC2(CCCN(C(=O)Nc3cccc(F)c3)C2)CC1`, for which the “activity, negative = inhibition” value was 14% (inactive). `FC(F)(F)c1ccccc1-c1cncnc1NCc1cccnc1`: the AC50 is 20 µM (active). Take `COc1ccccc1CN1CC2(CCN(C(=O)c3ccncc3)CC2)C1`: the “activity, negative = inhibition” value is -10.9% (inactive).

Take `O=C1CCCC2=C1C(c1ccc(OS(=O)(=O)c3ccc(Cl)cc3)cc1)C1=C(CCCC1=O)O2`: the “activity, negative = inhibition” value is -1.84% (inactive).

As for `Cc1cccc(CNc2ncnc3ccc(-c4c(C)noc4C)cc23)c1`, the half-maximal activity concentration (AC50) is 5.01 µM (active). Take `CCc1nnc(NC(=O)c2c(C)nn(-c3ccccc3)c2Cl)s1`: the AC50 was 7.08 µM (active). With `Cc1nc2cncnc2n(Cc2ccc(F)cc2)c1=O`, the AC50 is 10 µM (active). Consider `O=C(c1csnn1)N1CCC2(CC1)CN(C(c1ccccc1)c1ccccc1)C2`, for which the “activity, negative = inhibition” value is -12.6% (inactive). On the same count and under the same terms, next, `Cc1cc(C)c(S(=O)(=O)N2CCCCC2)c(C)c1N(C)S(=O)(=O)c1ccccc1`: 8.05% (inactive).

On to `CC(=O)SCC[N+](C)(C)C`, for which the “activity, negative = inhibition” value was -12.4% (inactive). On the same count and under the same terms, the figure for `COc1cc(/C=N\NC(=O)C2C(=O)NCC2c2ccccc2)cc(OC)c1O` (stereo not given) is -16.9% (inactive).

`COc1ccc(N2CCN(CCNC(=O)C3CCN(S(=O)(=O)c4cccs4)CC3)CC2)cc1`: the “activity, negative = inhibition” value is -8.48% (inactive). Still for that read-out and setting: next, `COc1ccc(NC(=O)N2CCCC3(CCN(S(=O)(=O)c4ccccc4)CC3)C2)cc1`: -19.8% (inactive).

For `COc1ccc(NC(=O)C(F)(F)F)cc1OC`, the AC50 is 12.6 µM (active). `COc1ccc(Nc2ncc(C(=O)N3CCN(c4ccc(F)cc4)CC3)c3ccccc23)cc1`: the “activity, negative = inhibition” value is -21.6% (inactive). As to `CN1CCCCC1=NCCCn1cnc2c1c(=O)n(C)c(=O)n2C`, the “activity, negative = inhibition” value is -12.6% (inactive).

As for `Cn1c(=O)c(-c2ccc(Cl)cc2)nc2cnc(Oc3ccccc3)nc21`, the AC50 was 0.2 µM (active).

As to `CCn1ncc(/C=C/C(=O)NCc2cn(C)nc2C)c1C`, the “activity, negative = inhibition” value was 2.23% (inactive).

Consider `CC(C)NCC[C@@H](O)c1cc2ccccc2o1`, for which the activity, negative = inhibition is -2.1% [at 2.29 µM] (inactive). On the same count and under the same terms, the figure for `Oc1cccnc1CN1CCCCC1` is -14.4% [at 11.4 µM] (inactive).

Take `CCc1ccc(N(C(=O)c2ccoc2C)C(C(=O)NC2CCCC2)c2ccc(OC)cc2)cc1` (stereo not given): the “activity, negative = inhibition” value was -10.9% (inactive). With `Cc1cc(=O)[nH]c(SCC(=O)Nc2nc3c(s2)CCCC3)n1`, the AC50 was 12.6 µM (active). As for `CSc1nc(N)nc(SCC(=O)Nc2ccc(Cl)cc2)c1C#N`, the AC50 is 0.891 µM (active).

With `CCOC(=O)c1c(-c2ccc(C)cc2)csc1NC(=O)C1CC=CCC1C(=O)O` (stereo not given), the AC50 was 12.6 µM (active). Take `O=C1C2C3c4ccccc4C(c4ccccc43)C2C(=O)N1c1nc(-c2ccccc2)cs1` (stereo not given): the “activity, negative = inhibition” value was -8.29% (inactive). `NCCNCC1CCNCC1`: the activity, negative = inhibition was -3.59% [at 2.29 µM] (inactive).

`O=C(Nc1ccccc1N1CCN(C(=O)c2ccc(Cl)cc2)CC1)c1cc(Br)ccc1Cl`: the “activity, negative = inhibition” value was -26.3% (inactive). Same read-out and setting: the figure for `O=C(Nc1ccccc1[N+](=O)[O-])C1C(c2ccccc2)=C1c1ccccc1` is -16.5% (inactive). Consider `COc1cc(C2C(C#N)=C(N)N(Nc3ccccc3)C3=C2C(=O)CC(C)(C)C3)ccc1OCc1cccc(F)c1` (stereo not given), for which the “activity, negative = inhibition” value was -13.1% (inactive). For the compound `CCC(=O)OCC(=O)[C@@]1(OC(=O)CC)[C@H](C)C[C@@H]2[C@H]3CCC4=CC(=O)C=C[C@]4(C)[C@]3(Cl)[C@@H](O)C[C@@]21C`, the activity, negative = inhibition is -7.99% [at 25.6 µM] (inactive). The same measure, in the same setting: the figure for `O=C(CCCCn1c(=O)c2ccccc2n(CC(=O)NC2CCCC2)c1=O)NC1CCCC1` is -2.45% (inactive). For the compound `Cn1ncc2c(Cl)ncnc21`, the activity, negative = inhibition was -5.24% [at 11.4 µM] (inactive). Consider `COc1ccc(-n2c(=O)c(-c3cccs3)nc3cnc(N4CCNCC4)nc32)cc1`, for which the AC50 is 5.01 µM (active). Turning to `CC(O)(CS(=O)(=O)Cc1ccc(Cl)cc1)C(=O)Nc1cccc(C(F)(F)F)c1` (stereo not given), the “activity, negative = inhibition” value was -29.5% (inactive). The same measure, in the same setting: the figure for `CCOc1ccc(N2C(=O)/C(=C/c3cc(OC)c(OC)c(OC)c3)N(CC(=O)OC)C2=S)cc1` is 12.3% (inactive).

For the compound `O=C(Nc1cccc([N+](=O)[O-])c1)c1ccc(CSc2ccccc2)cc1`, the “activity, negative = inhibition” value is -21.6% (inactive). As to `CC(=O)OC[C@@H]1O[C@@H](O/N=C2/C[C@@H](O)[C@@H](O)[C@@H]3[C@@H]4C(=O)N(C(C)(C)C)C(=O)[C@H]4CC[C@@H]23)[C@H](OC(C)=O)[C@H](OC(C)=O)[C@@H]1OC(C)=O`, the activity, negative = inhibition was -1.47% [at 11.4 µM] (inactive).

Take `Cc1ccc(C(c2nnnn2CC2CCCO2)N2CCN(C(=O)c3ccco3)CC2)cc1` (stereo not given): the “activity, negative = inhibition” value is -19.2% (inactive).

For `COC(=O)C1(C)C=C2C(=C(c3ccccc3)C(=O)C2C)CN1` (stereo not given), the AC50 was 15.8 µM (active). Regarding `CCc1ccccc1NC(=O)CSc1nc(-c2ccccc2)nn1C(=O)c1cccc([N+](=O)[O-])c1`, the AC50 is 3.16 µM (active). Still for that read-out and setting: next, `Nc1ncnc2c1cnn2-c1ccccc1`: 6.31 µM (active). With `CC1CN(C(=O)c2cc3c(s2)CCC3)CC(C)O1` (stereo not given), the AC50 was 12.6 µM (active). As to `COc1ccc(N(C(=O)Cn2nnc3ccccc32)C2(C(=O)NC3CCCC3)CCCCC2)cc1`, the “activity, negative = inhibition” value is -0.587% (inactive). Consider `Cc1cc(NC(=O)CSc2n[nH]c(-c3cccs3)n2)no1`, for which the AC50 is 2.51 µM (active).

For `COc1ccccc1N1CCN(CCN(C(=O)C2CCCCC2)c2ccccn2)CC1`, the “activity, negative = inhibition” value is -4.46% (inactive).

Source of the values: PubChem BioAssay AID1851 (National Center for Advancing Translational Sciences (NCATS), 2009).
